ARNT TACC3 PPI – disruptors of ARNT/TACC3 protein interaction, primary screen, biochemical, AlphaScreen, single concentration. Transforming acidic coiled-coil-containing protein 3 (Homo sapiens), Q9Y6A5. AlphaScreen His-ARNT PAS-B/GST-TACC3 binding, luminescence; TACC3 fragment carries E629A point mutation. inhibition, % at 9.99 µM. hit rate 0.66% among 390,000. AID 623870, 2012;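 active = mean inhibition of replicates at least 50% and at least half of replicates each reaching 50%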;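 also: 0% = complete ARNT plus TACC3 wells and 100% = ARNT alone without TACC3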
NSD2 inh – NSD2 histone methyltransferase inhibitors, primary screen, biochemical, AlphaScreen, single concentration, set 2; Histone-lysine N-methyltransferase NSD2 (Homo sapiens), O96028; NSD2 peptide methylation, 120 min; inhibition, % at 12.5 µM; hit rate 0.54% among 310,000; in the data active = inhibition above about 50%
PfHsp90 yeast 2 – growth inhibition of PfHsp90-expressing yeast, primary screen, antimalarial PfHsp90 inhibitor project, S. cerevisiae, BacTiter-Glo luminescence, single point, set 2. BacTiter-Glo ATP, 48 h; yeast lacking PDR1 and PDR3 efflux regulators. inhibition, % at 9.4 µM. hit rate 0.32% among 310,000;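 active = every replicate shows inhibition above about 80%, whatever the replicate mean, limit read from the data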;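 also: 0% = DMSO neutral controls and 100% = 20 µM radicicol positive controls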
Casp6 inh – human caspase-6 inhibitors, primary screen, biochemical, VEID-R110 fluorescence, single point, set 2 | hit rate 0.53% among 350,000 | inhibition, % at 12.5 µM | purified caspase-6, Z-VEID-R110 cleavage fluorescence | P55212 | AID 686996, 2013;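 active = mean inhibition across replicates at least about 35%, with every replicate also reaching that limit, limit read from the data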;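 also: 0% = median of neutral control wells and 100% = no fluorescence left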
SIRT5 block – SIRT5 desuccinylase inhibitors, primary screen, biochemical, fluorescence imaging, single point, set 5; AID 652115, 2013; Purified SirT5, succinyl-peptide AMC, trypsin-coupled fluorescence; hit rate 1.1% among 330,000; inhibition, % at 15 µM; NAD-dependent protein deacylase sirtuin-5, mitochondrial (Homo sapiens), Q9NXA8; in the data active = inhibition above about 15%
Target sequence (Q9NXA8 whole entry, looked up): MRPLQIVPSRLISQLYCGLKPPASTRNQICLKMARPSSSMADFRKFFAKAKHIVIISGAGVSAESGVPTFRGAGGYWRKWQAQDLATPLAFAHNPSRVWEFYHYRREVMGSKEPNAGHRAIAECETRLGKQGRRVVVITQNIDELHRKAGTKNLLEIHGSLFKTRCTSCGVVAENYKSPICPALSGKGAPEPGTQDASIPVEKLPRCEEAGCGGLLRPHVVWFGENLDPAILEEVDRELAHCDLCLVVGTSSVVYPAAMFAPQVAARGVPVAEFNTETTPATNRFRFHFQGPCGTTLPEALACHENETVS
* = called active by the depositor; / = no result shown; ! = a repeat was not active. Compounds with a hit are over-represented: about 2.1% of the library has one in this group of screens.

SMILES | ARNT TACC3 PPI | NSD2 inh | PfHsp90 yeast 2 | Casp6 inh | SIRT5 block
CCN(C(=O)CSc1nc2scc(-c3ccccc3)c2c(=O)n1N)C1CCS(=O)(=O)C1 (centres undefined) | 1.1 | 1.2 | / | 0.5 | 19.8*
O=C(c1ccccc1NS(=O)(=O)c1ccccc1[N+](=O)[O-])N1CCOCC1 | 6.7 | -1.7 | -1.3 | / | /
O=C(NNC1=C(C(=O)C(F)(F)F)CCC1)c1ccccc1Cl | 0.8 | 6.0 | 0.5 | / | /
O=C(C[C@@H]1CC[C@H](NC(=O)Cc2ccccn2)[C@H](CO)O1)NCCc1ccccc1 | -5.2 | / | / | -11.2 | 4.8
O=C(/C=C/c1ccco1)Nc1sc2c(c1C(=O)O)CCC2 | 9.5 | 10.8 | / | 60.7* | 10.9
C/C=C/c1ccc([C@@H]2[C@@H](C#N)N(C(=O)Cc3ccccn3)[C@@H]2CO)cc1 | 45.8* | / | / | -2.0 | 0.3
O=C(O)c1cc(N=Nc2c(O)ccc3ccccc23)cc(C(=O)O)c1 | / | 12.6 | 11.3 | 9.5 | 4.1
Nc1cccc(Oc2c(F)c(F)c(Oc3cccc(N)c3)c(F)c2F)c1 | -17.8 | -2.0 | 84.9* | 0.3 | -1.1
O=C(COC(=O)/C=C/c1cccs1)Nc1cccc(S(=O)(=O)N2CCCC2)c1 | 8.3 | -0.1 | -21.9 | -1.5 | 15.2*
O=C(NCCc1cnc[nH]1)c1ccc(-c2ccccc2)cc1 | -10.5 | 5.7 | -2.1 | 1.0 | 17.1*
Cc1ccc(C(=O)/C=C/c2ccc3c(c2)OCCO3)c(O)c1 | 1.7 | 3.2 | 16.3 | 3.2 | -5.0
CCOc1ccccc1NC(=S)N(CCC(C)C)C1CCN(C(C)=O)CC1 | -4.0 | 2.6 | -1.8 | 3.0 | 18.5*
CCCCOCCCNC(=O)C[C@@H]1C[C@@]2(C(=O)OCC)CCC=C2N(Cc2ccco2)C1=O | / | / | / | 49.5* | -5.9
COc1ccc2c3c([nH]c2c1)[C@H](CO)N(C(=O)c1cccnc1)CC31CN(Cc2ccccc2)C1 | / | / | / | -3.4 | -1.0
COc1ccccc1-c1nnc(NC(=O)c2ccc(S(=O)(=O)N(C)C)cc2)o1 | 56.8* | / | -6.3 | / | /
CC(C)CC#Cc1ccc([C@@H]2[C@H]3CN(C(=O)Nc4ccccc4)CCCCN3[C@H]2CO)cc1 | 5.6 | / | / | 0.8 | 16.5*
C[C@@H]1CCCCO[C@H](CN(C)S(C)(=O)=O)[C@@H](C)CN([C@@H](C)CO)C(=O)c2cc(NS(=O)(=O)c3ccccc3)ccc2O1 | -5.0 | / | / | 1.0 | -2.5
O=C(Cc1ccccn1)NCC[C@@H]1CC[C@@H](NC(=O)c2ccccc2F)[C@H](CO)O1 | 0.7 | / | / | 35.1* | -0.9
Cc1ccc(NC(=O)c2ocnc2C)cc1Cl | -2.1 | -4.1 | -1.7 | 58.6* | -2.0
Cc1[nH]c2ccccc2c1/C=N/Nc1nc2ccccc2[nH]1 | 45.4* | -2.8 | 1.4 | 0.7 | 0.3
COc1ccc(S(=O)(=O)Nc2ccc3c(c2)CC(=O)N([C@H](C)CO)C[C@H](C)[C@@H](CN(C)S(=O)(=O)c2ccc(C)cc2)O3)cc1 | -2.8 | / | / | / | 10.0
CC(=O)N(C)C[C@@H]1Oc2ncc(-c3ccccc3C)cc2C(=O)N([C@H](C)CO)C[C@@H]1C | -7.7 | / | / | 0.1 | 5.0
CCC/C(O)=C1\C(=O)CCCC1=NCCc1c(C)[nH]c2ccccc12 | -4.0 | 7.0 | -6.4 | -1.6 | 25.0*
COc1ccc(C(=O)c2c(-c3ccc(OC)cc3)oc3ccc(-c4cc(OC)c(OC)c(OC)c4)cc23)cc1 | / | / | 6.4 | -1.4 | -4.5
CCC12CCCN3CCc4c(n(c5ccccc45)C(O)(C(=O)OC)C1)C32 (centres undefined) | 11.2 | / | -21.6 | 59.5* | -2.8
O=C(O)C1Sc2[nH]c(=O)sc2C2c3ccc(O)cc3OC(=O)C12 (centres undefined) | 19.0 | 0.8 | 13.5 | 57.7* | -9.3
Oc1ccccc1-c1nc(NC2CCCC2)c2ccccc2n1 | 5.0 | -4.4 | 115.2* | -1.2 | 0.4

High-throughput results from PubChem.
